# PubChem BioAssay
# For part of these data: Measured potencies and affinities stand elsewhere. The source made the active and inactive calls.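 How the source made its calls, unless noted: active means fluorescence ratio normalized to control raised more than 50% in primary screen plus both repeat runs; inactive means the rest.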
# How the values were obtained:
# [1] = system: TRPC4 beta (transient receptor potential cation channel C4), mouse; experiment: activators of mouse TRPC4 channel, confirmation, cell-based, Fluo4 calcium, HEK293 TRPC4beta/mu-opioid, duplicates, 10 µM (AID 2426); settings: Fluo4 calcium fluorescence, at 10 µM; hits give high values;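 on activation: percent rise of integrated ratio over buffer wells lacking compound which define 0%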
# [2] = system: transient receptor potential cation channel C4 beta (TRPC4), mouse; experiment: activators of mouse TRPC4 channel, confirmation, cell-based, second round, Fluo4, HEK293 TRPC4beta/mu-opioid, 1 µM (AID 2461;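 active means primary screen active and over 50% activation in each of two duplicate runs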); settings: Fluo4 calcium fluorescence, at 1 µM; hits give high values
# [3] = system: TRPC4 (transient receptor potential cation channel C4 beta), mouse; experiment: positive allosteric modulators of mouse TRPC4, confirmation, cell-based, second round, Fluo-4, HEK293 TRPC4beta/mu-opioid, 1 µM (AID 2554;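 active means primary screen hit whose fluorescence ratio, in both repeats, exceeds the weak agonist control mean by 3 SD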); settings: DAMGO EC20, Fluo-4 calcium flux, at 1 µM; hits give high values
# [4] = system: TRPC4 beta (transient receptor potential cation channel C4), mouse; experiment: positive allosteric modulators of mouse TRPC4, confirmation, cell-based, Fluo-4, HEK293 TRPC4beta/mu-opioid (AID 2555;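 active means primary screen hit whose calcium fluorescence ratio, in both repeats, exceeds the weak agonist control mean by 3 SD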); settings: DAMGO EC20, Fluo-4 calcium flux, at 10 µM; hits give high values
# [5] = biological target: Short transient receptor potential channel 4 (Mus musculus) (UniProt Q9QUQ5); experiment: inhibitors of mouse TRPC4 channel, confirmation, cell-based, Fluo4, HEK293 TRPC4beta/mu-opioid (AID 2636;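 active means calcium signal cut by more than 3 SD below the full-agonist control yet still positive, in both repeats and the earlier primary screen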); settings: DAMGO, Fluo4 calcium flux, at 10 µM; hits give high values
# Short transient receptor potential channel 4 (Mus musculus), sequence (Q9QUQ5 whole entry, looked up): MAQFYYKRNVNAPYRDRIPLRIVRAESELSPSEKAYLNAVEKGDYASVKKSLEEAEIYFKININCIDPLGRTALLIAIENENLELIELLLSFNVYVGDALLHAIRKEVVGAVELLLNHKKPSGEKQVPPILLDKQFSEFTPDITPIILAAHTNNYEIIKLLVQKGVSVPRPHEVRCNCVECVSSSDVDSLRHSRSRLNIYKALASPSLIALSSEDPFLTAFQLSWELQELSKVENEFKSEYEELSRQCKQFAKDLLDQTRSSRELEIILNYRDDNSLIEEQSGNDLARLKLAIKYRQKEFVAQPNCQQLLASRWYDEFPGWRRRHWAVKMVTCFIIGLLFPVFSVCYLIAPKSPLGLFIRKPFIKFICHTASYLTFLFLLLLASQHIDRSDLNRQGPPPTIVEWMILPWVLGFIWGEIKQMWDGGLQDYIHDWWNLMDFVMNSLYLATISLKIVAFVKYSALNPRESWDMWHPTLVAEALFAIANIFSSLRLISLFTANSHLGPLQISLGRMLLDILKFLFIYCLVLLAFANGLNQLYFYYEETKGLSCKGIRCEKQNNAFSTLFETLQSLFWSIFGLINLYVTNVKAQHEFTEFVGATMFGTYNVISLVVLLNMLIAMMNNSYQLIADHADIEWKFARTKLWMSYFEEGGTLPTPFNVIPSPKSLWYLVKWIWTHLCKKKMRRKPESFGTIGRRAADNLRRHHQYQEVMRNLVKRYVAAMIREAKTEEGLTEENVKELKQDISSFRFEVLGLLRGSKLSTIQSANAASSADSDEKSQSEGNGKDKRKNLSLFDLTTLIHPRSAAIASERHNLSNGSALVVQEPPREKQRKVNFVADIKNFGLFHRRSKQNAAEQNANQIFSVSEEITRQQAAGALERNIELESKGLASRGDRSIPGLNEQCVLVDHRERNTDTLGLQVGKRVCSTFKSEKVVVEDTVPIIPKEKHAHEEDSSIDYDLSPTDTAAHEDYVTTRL
# [6] = biological target: Short transient receptor potential channel 4 (Mus musculus) (UniProt Q9QUQ5); experiment: inhibitors of mouse TRPC4 channel, confirmation, cell-based, second round, Fluo4, HEK293 TRPC4beta/mu-opioid, 1 µM (AID 2637;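 active means calcium signal ratio cut to more than 3 SD under the fully stimulated control mean yet still positive, in both repeats and the primary screen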); settings: Fluo4 calcium flux, DAMGO, at 1 µM; hits give high values
# [7] = biological target: Short transient receptor potential channel 4 (Mus musculus) (UniProt Q9QUQ5); experiment: mouse TRPC4 channel activators, dose response, cell-based, HEK293 TRPC4/mu-opioid, Fluo-4 calcium (AID 434937;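 active means primary screen activator hit with a dose response curve and TRPC4 channel activation at any tested dose; inactive means no activation, no dose response, or not a primary hit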)
# [8] = biological target: Short transient receptor potential channel 4 (Mus musculus) (UniProt Q9QUQ5); experiment: TRPC4 positive allosteric modulators, dose response, cell-based, HEK293 TRPC4/mu-opioid, Fluo-4 calcium, EC20 DAMGO (AID 434941;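 active means earlier screen potentiator hit that boosts the TRPC4 ion channel at some dose, with a dose response; inactive means no potentiation, no dose response, or not a prior hit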;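 further: calcium entry triggered by an EC20 dose of DAMGO at the co-expressed mu-opioid receptor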)
# [9] = biological target: Short transient receptor potential channel 4 (Mus musculus) (UniProt Q9QUQ5); experiment: mouse TRPC4 channel inhibitors, dose response, cell-based, HEK293 TRPC4/mu-opioid, Fluo-4 calcium (AID 434942;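 active means primary screen inhibitor hit that blocks the TRPC4 channel at some tested dose, yielding a dose curve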)
# [10] = biological target: Short transient receptor potential channel 6 (Mus musculus) (UniProt Q61143); experiment: inhibition of mouse TRPC6 channel, confirmation, selectivity assay for TRPC4 inhibitor project, cell-based, HEK293, membrane potential dye, duplicate (AID 434948;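 active means active in primary screen and both duplicates, each dropping signal beyond three positive-control SD with fluorescence still positive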); settings: HEK293 TRPC6, membrane potential dye fluorescence, at 10 µM, stimulated with maximal-effect acetylcholine; hits give high values
# Short transient receptor potential channel 6 (Mus musculus), sequence (Q61143 whole entry, looked up): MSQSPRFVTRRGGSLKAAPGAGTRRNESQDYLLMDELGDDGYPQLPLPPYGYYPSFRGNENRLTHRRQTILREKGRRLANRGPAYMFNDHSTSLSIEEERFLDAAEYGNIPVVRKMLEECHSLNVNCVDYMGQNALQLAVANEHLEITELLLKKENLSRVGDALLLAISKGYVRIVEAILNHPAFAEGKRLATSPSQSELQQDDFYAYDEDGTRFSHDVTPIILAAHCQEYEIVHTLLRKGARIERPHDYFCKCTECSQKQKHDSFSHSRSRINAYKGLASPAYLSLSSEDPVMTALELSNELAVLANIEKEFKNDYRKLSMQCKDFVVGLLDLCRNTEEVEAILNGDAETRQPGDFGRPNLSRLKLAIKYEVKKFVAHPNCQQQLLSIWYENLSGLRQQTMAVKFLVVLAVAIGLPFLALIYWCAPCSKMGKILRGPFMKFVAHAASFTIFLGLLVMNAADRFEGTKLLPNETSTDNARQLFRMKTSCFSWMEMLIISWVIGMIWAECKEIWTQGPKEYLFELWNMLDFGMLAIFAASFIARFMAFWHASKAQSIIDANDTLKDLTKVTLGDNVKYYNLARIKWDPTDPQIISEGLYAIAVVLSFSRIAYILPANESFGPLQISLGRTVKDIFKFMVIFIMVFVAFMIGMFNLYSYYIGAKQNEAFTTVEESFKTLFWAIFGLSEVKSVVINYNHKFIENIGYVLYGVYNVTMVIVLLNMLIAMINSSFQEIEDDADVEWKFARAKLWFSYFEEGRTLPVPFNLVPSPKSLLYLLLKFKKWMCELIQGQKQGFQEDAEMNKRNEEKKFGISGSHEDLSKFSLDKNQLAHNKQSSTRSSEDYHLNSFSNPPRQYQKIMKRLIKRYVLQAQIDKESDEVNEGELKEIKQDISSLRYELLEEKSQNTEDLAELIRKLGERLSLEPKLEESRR
# [11] = biological target: Short transient receptor potential channel 6 (Mus musculus) (UniProt Q61143); experiment: activation of mouse TRPC6 channel, confirmation, selectivity assay for TRPC4 activator project, cell-based, HEK293, membrane potential dye, duplicate (AID 434950;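 active means membrane potential signal rise above negative control mean plus 3 SD in both duplicates, also active in the earlier TRPC4 screen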); settings: HEK293 TRPC6, membrane potential fluorescence, at 10 µM; hits give high values
# [12] = biological target: Short transient receptor potential channel 6 (Mus musculus) (UniProt Q61143); experiment: TRPC6 potentiation by TRPC4 potentiator hits, confirmation, selectivity assay for TRPC4 potentiator project, HEK293 cells, membrane potential dye, duplicate (AID 434952;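 active means compound raising the membrane signal above positive-control mean plus 3 SD in both repeats, and a primary screen hit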); settings: HEK293 TRPC6, membrane potential dye fluorescence, at 10 µM, maximal acetylcholine added after compound; hits give high values
# [13] = biological target: Short transient receptor potential channel 4 (Mus musculus) (UniProt Q9QUQ5); experiment: calcium flux activators in TRPC4/5HT1a cells, counter-screen for TRPC4 activator project, cell-based, second counter screen, HEK293 TRPC4/5HT1a, Fluo-4 (AID 434977;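 active means calcium signal rise above buffer-control mean plus 5 SD in both duplicates, and also a hit in the primary screen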); settings: Fluo-4 calcium flux, at 10 µM; hits give high values
# [14] = calcium flux inhibitors in TRPC4/5HT1a cells, confirmation, counter-screen for TRPC4 inhibitor project, cell-based, second counter screen, HEK293 TRPC4/5HT1a, Fluo-4 (AID 434978;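 active means primary screen active whose calcium signal fell more than 3 SD beyond the full-serotonin control mean in both duplicate plates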;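 on outcome: serotonin given first at submaximal then at maximal dose after compound preincubation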); settings: Fluo-4 calcium flux, at 10 µM, serotonin added to trigger calcium flux; hits give high values
# [15] = system: TRPC4 (mouse), co-expressed with 5HT1a in HEK293; experiment: calcium flux potentiators in TRPC4/5HT1a cells, confirmation, counter-screen for TRPC4 potentiator project, cell-based, second counter screen, HEK293 TRPC4/5HT1a, Fluo-4 (AID 434979;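 active means signal rise over 3 SD above mean of control wells given weak agonist, in both repeats and first screen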); settings: Fluo-4 calcium flux, at 10 µM, serotonin added at its EC20 dose; hits give high values
# [16] = calcium flux activation in mu-opioid HEK293 cells, confirmation, counter-screen for TRPC4 activator project, cell-based, HEK293 mu-opioid receptor line (AID 449723;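 active means hit in primary screen, with calcium signal over 5 SD above buffer well mean in both duplicates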;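 further: counter screen cells carry the mu-opioid receptor alone and lack TRPC4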); settings: Fluo-4 calcium fluorescence, at 10 µM; hits give high values
# [17] = calcium flux enhancement in mu-opioid HEK293 cells, confirmation, counter-screen for TRPC4 allosteric potentiator project, cell-based, HEK293 mu-opioid receptor line (AID 449724;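 active means calcium signal rise more than 3 SD above the low-dose agonist control mean, in both duplicate plates and the primary screen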); settings: Fluo-4 calcium flux, at 10 µM, compound added before EC20 DAMGO stimulus; hits give high values
smiles,measurement,setting,value
COc1ccc(CCn2c(=S)[nH]c3cc(C(=O)N4CCOCC4)ccc3c2=O)cc1OC,outcome,[1],inactive
same,outcome,[2],inactive
same,outcome,[3],inactive
same,outcome,[4],inactive
same,outcome,[5],inactive
same,outcome,[6],inactive
same,outcome,[7],inactive
same,outcome,[8],inactive
same,outcome,[9],inactive
same,outcome,[10],inactive
same,outcome,[11],inactive
same,outcome,[12],inactive
same,outcome,[13],inactive
same,outcome,[14],inactive
same,outcome,[15],inactive
same,outcome,[16],inactive
same,outcome,[17],inactive
CN1CCN(CC#CCn2c3ccccc3c3ccccc32)CC1,outcome,[1],inactive
same,outcome,[2],inactive
same,potentiation,[3],10% (active)
same,potentiation,[4],12% (active)
same,outcome,[5],inactive
same,outcome,[6],inactive
same,outcome,[7],inactive
same,outcome,[8],inactive
same,outcome,[9],inactive
same,outcome,[10],inactive
same,outcome,[11],inactive
same,outcome,[12],inactive
same,outcome,[13],inactive
same,outcome,[14],inactive
same,potentiation,[15],38.7% (active)
same,outcome,[16],inactive
same,outcome,[17],inactive
CN(C)CCCNc1c2c(nc3cc(-c4cccc(F)c4)nn13)CCC2,activation,[1],81% (active)
same,outcome,[2],inactive
same,outcome,[3],inactive
same,outcome,[4],inactive
same,outcome,[5],inactive
same,outcome,[6],inactive
same,outcome,[7],inactive
same,outcome,[8],inactive
same,outcome,[9],inactive
same,outcome,[10],inactive
same,outcome,[11],inactive
same,outcome,[12],inactive
same,outcome,[13],inactive
same,outcome,[14],inactive
same,outcome,[15],inactive
same,outcome,[16],inactive
same,outcome,[17],inactive
CCOc1cccc(CN2CCCC(C(=O)c3cccc(C(F)(F)F)c3)C2)c1O (stereo not given),outcome,[1],inactive
same,outcome,[2],inactive
same,outcome,[3],inactive
same,outcome,[4],inactive
same,inhibition,[5],77% (active)
same,outcome,[6],inactive
same,outcome,[7],inactive
same,outcome,[8],inactive
same,outcome,[9],inactive
same,outcome,[10],inactive
same,outcome,[11],inactive
same,outcome,[12],inactive
same,outcome,[13],inactive
same,inhibition,[14],42.2% (active)
same,outcome,[15],inactive
same,outcome,[16],inactive
same,outcome,[17],inactive
O=C(Nc1ncc(Br)s1)C(Cc1ccccc1)n1cccc1 (stereo not given),outcome,[1],inactive
same,outcome,[2],inactive
same,outcome,[3],inactive
same,potentiation,[4],26% (active)
same,outcome,[5],inactive
same,outcome,[6],inactive
same,outcome,[7],inactive
same,outcome,[8],inactive
same,outcome,[9],inactive
same,outcome,[10],inactive
same,outcome,[11],inactive
same,outcome,[12],inactive
same,outcome,[13],inactive
same,outcome,[14],inactive
same,potentiation,[15],7.42% (active)
same,outcome,[16],inactive
same,outcome,[17],inactive
O=C1CC2(CCN(S(=O)(=O)c3ccccc3F)CC2)Oc2ccccc21,outcome,[1],inactive
same,outcome,[2],inactive
same,outcome,[3],inactive
same,potentiation,[4],21% (active)
same,outcome,[5],inactive
same,outcome,[6],inactive
same,outcome,[7],inactive
same,outcome,[8],inactive
same,outcome,[9],inactive
same,outcome,[10],inactive
same,outcome,[11],inactive
same,outcome,[12],inactive
same,outcome,[13],inactive
same,outcome,[14],inactive
same,potentiation,[15],34.2% (active)
same,outcome,[16],inactive
same,outcome,[17],inactive
NCCc1nnc(SCc2ccccc2)o1,outcome,[1],inactive
same,outcome,[2],inactive
same,outcome,[3],inactive
same,outcome,[4],inactive
same,outcome,[5],inactive
same,outcome,[6],inactive
same,outcome,[7],inactive
same,outcome,[8],inactive
same,outcome,[9],inactive
same,outcome,[10],inactive
same,outcome,[11],inactive
same,outcome,[12],inactive
same,outcome,[13],inactive
same,outcome,[14],inactive
same,outcome,[15],inactive
same,outcome,[16],inactive
same,outcome,[17],inactive
O=C(Cn1nc(-c2ccccc2)ccc1=O)NCCN1CCN(Cc2ccccc2)CC1,outcome,[1],inactive
same,outcome,[2],inactive
same,outcome,[3],inactive
same,outcome,[4],inactive
same,outcome,[5],inactive
same,outcome,[6],inactive
same,outcome,[7],inactive
same,outcome,[8],inactive
same,outcome,[9],inactive
same,outcome,[10],inactive
same,outcome,[11],inactive
same,outcome,[12],inactive
same,outcome,[13],inactive
same,outcome,[14],inactive
same,potentiation,[15],13% (active)
same,outcome,[16],inactive
same,outcome,[17],inactive
Cc1ccc(C)n1-c1ncc(Br)cn1,outcome,[1],inactive
same,outcome,[2],inactive
same,outcome,[3],inactive
same,potentiation,[4],10% (active)
same,outcome,[5],inactive
same,outcome,[6],inactive
same,outcome,[7],inactive
same,outcome,[8],inactive
same,outcome,[9],inactive
same,outcome,[10],inactive
same,outcome,[11],inactive
same,outcome,[12],inactive
same,outcome,[13],inactive
same,outcome,[14],inactive
same,potentiation,[15],31.9% (active)
same,outcome,[16],inactive
same,outcome,[17],inactive
C/C(=N/Nc1ccnc2cc(Cl)ccc12)c1ccc(N)cc1,outcome,[1],inactive
same,outcome,[2],inactive
same,outcome,[3],inactive
same,outcome,[4],inactive
same,outcome,[5],inactive
same,outcome,[6],inactive
same,outcome,[7],inactive
same,outcome,[8],inactive
same,outcome,[9],inactive
same,outcome,[10],inactive
same,outcome,[11],inactive
same,outcome,[12],inactive
same,outcome,[13],inactive
same,outcome,[14],inactive
same,outcome,[15],inactive
same,outcome,[16],inactive
same,outcome,[17],inactive
CC[n+]1c(/C=C/c2ccc(OC(C)=O)c(OC)c2)ccc2ccccc21,outcome,[1],inactive
same,outcome,[2],inactive
same,outcome,[3],inactive
same,outcome,[4],inactive
same,outcome,[5],inactive
same,outcome,[6],inactive
same,outcome,[7],inactive
same,outcome,[8],inactive
same,outcome,[9],inactive
same,outcome,[10],inactive
same,outcome,[11],inactive
same,outcome,[12],inactive
same,outcome,[13],inactive
same,outcome,[14],inactive
same,outcome,[15],inactive
same,outcome,[16],inactive
same,outcome,[17],inactive
NC(=S)N/N=C1/CCSc2ccc3ccccc3c21,outcome,[1],inactive
same,outcome,[2],inactive
same,outcome,[3],inactive
same,potentiation,[4],25% (active)
same,outcome,[5],inactive
same,outcome,[6],inactive
same,outcome,[7],inactive
same,outcome,[8],inactive
same,outcome,[9],inactive
same,outcome,[10],inactive
same,outcome,[11],inactive
same,outcome,[12],inactive
same,outcome,[13],inactive
same,outcome,[14],inactive
same,potentiation,[15],18.7% (active)
same,outcome,[16],inactive
same,outcome,[17],inactive
Cc1ccc(CNC(=O)CCC2CCCN(Cc3cc4ccccc4o3)C2)o1 (stereo not given),outcome,[1],inactive
same,outcome,[2],inactive
same,outcome,[3],inactive
same,outcome,[4],inactive
same,outcome,[5],inactive
same,outcome,[6],inactive
same,outcome,[7],inactive
same,outcome,[8],inactive
same,outcome,[9],inactive
same,outcome,[10],inactive
same,outcome,[11],inactive
same,outcome,[12],inactive
same,outcome,[13],inactive
same,outcome,[14],inactive
same,outcome,[15],inactive
same,outcome,[16],inactive
same,outcome,[17],inactive
O=C(COc1ccccc1)NC1CCCCCCC1,outcome,[1],inactive
same,outcome,[2],inactive
same,potentiation,[3],9% (active)
same,potentiation,[4],33% (active)
same,outcome,[5],inactive
same,outcome,[6],inactive
same,outcome,[7],inactive
same,outcome,[8],inactive
same,outcome,[9],inactive
same,outcome,[10],inactive
same,outcome,[11],inactive
same,outcome,[12],inactive
same,outcome,[13],inactive
same,outcome,[14],inactive
same,potentiation,[15],40.7% (active)
same,outcome,[16],inactive
same,outcome,[17],inactive
O=c1[nH]ncc(N2CCN(Cc3ccccc3)CC2)c1Cl,outcome,[1],inactive
same,outcome,[2],inactive
same,outcome,[3],inactive
same,outcome,[4],inactive
same,outcome,[5],inactive
same,outcome,[6],inactive
same,outcome,[7],inactive
same,outcome,[8],inactive
same,outcome,[9],inactive
same,outcome,[10],inactive
same,outcome,[11],inactive
same,outcome,[12],inactive
same,outcome,[13],inactive
same,outcome,[14],inactive
same,outcome,[15],inactive
same,outcome,[16],inactive
same,outcome,[17],inactive
